This is an account of results in ChEMBL document CHEMBL4513160, “CO-ADD screening of MMV (CH) - Small Polar Library”.

SMILES strings stand for the structures. Hit rate of the full screen: of about 21,000 compounds, fewer than 10 showed an effect of 50% or more. A selection follows. Potency and affinity values are given separately.

In the assay the test system is Acinetobacter baumannii. Particulars: Concentration 300 ug.mL-1; ASSAY_TEST Inhibition of Bacterial Growth; detection method Absorption (OD600); MEDIA CAMHB; plate type 384well; NBS; CORNING #3640; time 18 hr.
A word on the Inhibition: it is the change of the read-out against control, counted positive when it falls. As to `CCC(=O)NCCc1noc(COC)n1`, the Inhibition is listed as 8.83%.
Take `CCOc1cccc(C(C)NC(=O)CNC(C)=O)c1` (stereo not given): the Inhibition came out at 8.25%.
Regarding `CCC(=O)N1CCN(C(=O)CC2CCCCC2)CC1`, the Inhibition was 6.05%.
For `CC1Cc2ccccc2N1CCN` (stereo not given), the Inhibition stood at 14.26%.
The figure for `O=C1Nc2ccccc2C1C1CCNCC1` (stereo not given) is 10.09%.
As for `Cc1cc(C)cc(OCC(=O)N2CCN[C@H](C)C2)c1`, the figure is 8.4%; as for `CC1=C(c2ccco2)CN(CC(N)=O)CC1`, 3.95%; as for `O=C(Nc1cncc(Br)c1Cl)N1CCC(O)C1` (stereo not given), -0.64%.
As for `NCc1cccc(N2CC=CC2)c1`, the figure is 6.5%; as for `O=C(CCN1CCOCC1)Nc1cccc(Cl)c1`, 5.94%; as for `O=C(Cn1ccnc1)Nc1ccc(OC(F)F)cc1`, 8%.
`CNC(=O)CSc1nnc(C2CC2)n1C`: the Inhibition is 5.97%.
As for `CC(=O)c1c(C)[nH]c(C(=O)OCC(=O)N(C)C)c1C`, the figure is 5.39%; as for `NCc1ccc(-c2ccccc2)o1`, 16.01%.
The figure for `CC(C)CCNC(=O)Nc1c[nH]c(=O)[nH]c1=O` is 6.3%; for `CCCNC(=O)Cn1ccnc1SC` it is 10.93%; for `CNC(=O)c1cccc(CN)n1` it is 9.63%.
The figure for `CN(C)[C@H]1CN(C(=O)c2ccncc2)C[C@@H]1C1CC1` is 10.19%; for `CCn1cnnc1CC1CCCNC1` (stereo not given) it is 9.33%.
Regarding `Cc1ccc(OC2CCN(C(=O)[C@@H](C)N)CC2)cc1`, the Inhibition came to 3.78%.
As for `CN[C@@H](C)C(=O)N1CC(Oc2ccccc2OC)C1`, the figure is -2.39%.
The figure for `CC(C)NC(=O)C(C)N` (stereo not given) is 9.53%; for `NC(c1ccc(Cl)cc1)c1ncon1` (stereo not given) it is 6.75%.
As for `O=C(Cn1ccc(=O)[nH]c1=O)NCc1cccnc1`, the figure is 6.41%; as for `CCOc1cc(C)ccc1CN`, 7.86%; as for `c1ncn(-c2ccc(NCC3CCOCC3)cc2)n1`, 5.37%.
For `Cc1nn(C)c2nc(NCCC(=O)N3CCCC3)sc12`, the Inhibition is on record as 3.37%.
The figure for `CNC(=O)[C@H]1CC[C@H](CNC(=O)c2cn[nH]c2)CC1` is 6.17%; for `CC(C)C(=O)N1CCC(N)C1` (stereo not given) it is 3.38%; for `Cc1nc(CN(C)C(=O)NCc2ccccc2)no1` it is 6.9%.
As for `CC(C)(C)OC(=O)N1CC(O)C1`, the figure is 5.37%.
For `COC(=O)c1ccc(NC(=O)N2CCOC(C)C2)cc1` (stereo not given), the Inhibition came to 6.27%.
For the molecule `CSc1ccc(OCCN(C)CC(N)=O)cc1`, the Inhibition was found to be 7.33%.
As for `CCOC(=O)c1csc(CNC(=O)c2ccc(C)o2)n1`, the figure is 0.25%.
The figure for `CN(CCN1CCCC1=O)C(=O)c1ccc(Br)cc1O` is 1.38%.
`CN[C@@H](CC(C)C)C(=O)NCCCc1csc(N)n1`: the Inhibition is recorded as -8.08%.
As for `COCC(=O)N1CCN(Cc2csc(C)n2)CC1`, the figure is 2.61%; as for `CCC(NC(=O)C1CC1)(C(N)=O)C(C)C` (stereo not given), 2.37%.
As for `Cc1cccc(NC(=O)C2COCCO2)c1` (stereo not given), the figure is 1.93%; as for `CC(=O)N1CCCC(C(=O)NCCc2nnc(C)s2)C1` (stereo not given), 6.35%; as for `O=C(OCCC1CCCO1)c1ccncc1` (stereo not given), -0.58%.
The figure for `O=C(CCC(F)(F)F)N[C@H]1CCCNC1` is 10.33%; for `CC(=O)N(C)CC(=O)Nc1ccccc1N1CCCC1` it is 8.57%; for `CN(C)c1nccc(N(C)CCn2cccn2)n1` it is 7.7%.
As for `CCN(C(=O)c1ccc(-c2ccco2)[nH]c1=O)C1CC1`, the Inhibition was 3.27%.
The figure for `COCC(=O)Nc1ccc(OCc2ccccn2)cc1` is 4.72%; for `COc1ccc(OCCN2CCNCC2)cc1` it is 8.28%.
As for `CC(=O)NC(C(=O)N1CCSCC1)C(C)C` (stereo not given), the Inhibition is given as 3.97%.
As for `CC(C)Oc1ncc(C(=O)N2CCC(O)CC2)cc1Cl`, the figure is 1.14%; as for `C[C@H](N)c1cccc(OCCN(C)C)c1`, 5.56%.
The figure for `C[C@@H]1CN(CCC(=O)NC2CCCC2)CC[C@]1(C)O` is 3.95%.
For `O=S(=O)(CCN1CCN(c2nccs2)CC1)C(F)(F)F`, the Inhibition was 11.95%.
As for `CS(=O)(=O)C[C@H]1CCCN1`, the figure is 4.73%; as for `CN(C(=O)c1ccc2c(c1)NC(=O)CS2)C1CCCC1`, 10.76%; as for `CN(C(=O)CCn1cccn1)C1CCS(=O)(=O)C1` (stereo not given), 0.97%.
As for `NCCNS(=O)(=O)c1ccc(F)cc1C(F)(F)F`, the figure is 9.19%.
For the molecule `CCn1cc(Br)c(C(C)=O)n1`, the Inhibition stood at 15.72%.
As for `CCc1nccn1CCNC(=O)Cc1nonc1C`, the figure is 6.19%; as for `O=C(Nc1ncccc1O)c1cnns1`, 5.13%.
As for `CN(C)CC[C@H](O)c1cccs1`, the figure is 11.43%; as for `Cc1occc1C(=O)N1CCC(NC(=O)C2CC2)CC1`, 4.82%; as for `CC(=O)c1cccc(COC(=O)c2cccnc2)c1`, 12%.
The figure for `CC(C)c1noc(CN(C)C(=O)C2=NNC(=O)CC2)n1` is -1.48%; for `CSCC(=O)N1CCN(S(=O)(=O)N2CCOCC2)CC1` it is -0.38%; for `CCSc1nccc(N)n1` it is 18.01%.
In the case of `CS(=O)(=O)NCCc1nc2c(s1)CCCC2`, the Inhibition is reported as 6.5%.
With `CNC(=O)c1cccc(NCc2cccnc2)n1`, the Inhibition is 1.67%.
As for `CCN(C(=O)C(C)O)C1CCCCC1` (stereo not given), the figure is 7.15%; as for `CN(Cc1ccc(Oc2ccccc2)cc1)C(=O)CN`, 13.35%.
As for `Cn1cc(S(=O)(=O)NCc2ccco2)cn1`, the figure is -0.88%.
As for `O=C1CCCc2sccc2N1`, the figure is 14.86%; as for `CCCS(=O)(=O)N1C[C@@H](CN(C)CCO)[C@@H](CO)C1`, 1.24%.
Consider `CNC(=O)c1ccc(CNC(=O)c2ccoc2C)cc1`, for which the Inhibition is given as 5.87%.
As for `COc1ccc(NC2CC(=O)N(C)C2=O)cc1OC` (stereo not given), the figure is 5.58%; as for `CCN1CCCC1CNC(=O)c1csc(NC(C)=O)n1` (stereo not given), -0.07%; as for `NCC(=O)NCCN1CCCCC1`, 9.69%.
As for `CCn1nnnc1NCc1sccc1C`, the figure is 11.07%.
The figure for `CCOc1ncccc1C(=O)OC(C)C(=O)NC1CC1` (stereo not given) is 0.66%; for `O=C(Nc1cccc(Cl)c1Cl)C1CCS(=O)(=O)C1` (stereo not given) it is -2.85%; for `CC(=O)c1cc[nH]c(=O)c1` it is 3.77%.
For `O=C(CNC1CC1)NC[C@H]1CCc2ccccc2O1`, the Inhibition worked out at 0.42%.
As for `Cc1ccc(CN(C)CC(=O)NCCC#N)o1`, the figure is 4.14%; as for `COc1ccc(CC(=O)NCC(C)C)c(OC)c1`, 9.02%.
As for `CCCn1nnnc1CSCc1ccccn1`, the figure is 1.73%; as for `CCCOc1ccc2c(c1)CCN(C(=O)C(C)N)C2` (stereo not given), 14.38%.
